Consider eight compounds from PubChem BioAssay (EPA / NIEHS).

Several values for one entry are separate records, joined by “and”; a condition that tells them apart may be missing. Equal values may be shown once. Results filed as inconclusive are left out. Activity calls are given as the source filed them. Rule for the calls, unless noted: active = hit-call score of the fitted dose curve at least 0.9, where 1 is the maximum; inconclusive = response in the unintended direction; inactive = score below 0.9.

In assay [1] the target is human Norepinephrine Transporter (NET), SLC6A2 (gene 6530) (UniProt P23975). Put plainly: NVS_TR_hNET: NovaScreen (NVS) Transporter Assay for human Norepinephrine Transporter (NET) (AID 2283377).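 For AC50: displacement of radioligand from human NET seen as loss of scintillation signal.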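 Note: cell-free membrane protein extracted from CHO cells expressing human NET.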 The method, boiled down: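 CHO cell extracts expressing the transporter; tritiated or iodinated tracer displaced competitively; filtration plus scintillation readout at 1 h. Single-point duplicates at 25 uM, concentration series for follow-up; activity = signal drop relative to DMSO.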

In assay [2] the target is Agonist Androgen Response Element (ARE), AR (gene 367) (UniProt P10275). Nature of the assay: OT_AR_ARELUC_AG_1440: Odyssey Thera (OT) 24-hour CHO-K1 Luciferase Assay for Agonist Androgen Response Element (ARE) (AID 2283379). An outline of the steps: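 Gain-of-signal reporter endpoint: cells (CHO-K1, hamster) are treated 24 h, luciferin/ATP reagent added, and luminescence compared with DMSO baseline.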

Assay [3] addresses Estrogen receptor beta (Homo sapiens) (UniProt Q92731). Nature of the assay: OT_ER_ERbERb_1440: Odyssey Thera (OT) 24-hour HEK293T Protein-Complementation Assay for Estrogen Receptor-beta/-beta Homodimer (AID 2283380).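 Note: scored as signal increase over DMSO baseline for both agonists and antagonists.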 The method, boiled down: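 HEK293T cells stably expressing ER beta LBD (aa 310-547) homodimer fragment-complementation reporter, dosed 24 h. Cells formaldehyde-fixed, Draq5-stained; gain in nuclear (agonist) or nuclear plus cytoplasmic (antagonist) fluorescence versus DMSO read by laser scanning cytometry.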

Assay [4] addresses Bile acid receptor (Homo sapiens) (UniProt Q96RI1). Put plainly: OT_FXR_FXRSRC1_0480: Odyssey Thera (OT) 8-hour HEK293T Protein-Complementation Assay for Farnesoid X receptor/SRC-1 Co-activator (AID 2283383). An outline of the steps: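 Binding of FXR to coactivator SRC-1 was read as fluorescence from a reconstituted split reporter in HEK293T cells, 8 h after chemical addition. Only increases in signal versus DMSO were fit.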

Assay [5] shares this target. Put plainly: OT_FXR_FXRSRC1_1440: Odyssey Thera (OT) 24-hour HEK293T Protein-Complementation Assay for Farnesoid X receptor/SRC-1 Co-activator (AID 2283384). The method, boiled down: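 Protein-fragment complementation: FXR and SRC-1 fused to reporter fragments that reassemble on interaction, read by fluorescence intensity. Human HEK293T cells measured 24 h post-dose; positive-direction fit versus DMSO.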

Assay [6] concerns the target Retinoic acid receptor RXR-alpha (Homo sapiens) (UniProt P19793). Nature of the assay: OT_NURR1_NURR1RXRa_0480: Odyssey Thera (OT) 8-hour HEK293T Protein Complementation Assay for Nurr1/retinoid X receptor (RXR) (AID 2283385). The method, boiled down:
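Interaction of Nurr1 with RXRα read as reconstituted reporter fluorescence in a HEK293T fragment-complementation system, 8 h post-treatment; increase over DMSO baseline analysed.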

Assay [7] shares this target. Nature of the assay: OT_NURR1_NURR1RXRa_1440: Odyssey Thera (OT) 24-hour HEK293T Protein Complementation Assay for Nurr1/retinoid X receptor (RXR) (AID 2283386). An outline of the steps:
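Gain in fluorescence, fitted relative to DMSO, reflects Nurr1–RXRα association in HEK293T cells after 24 h dosing. Bait and prey are each linked to a reporter-protein fragment that reassembles on interaction.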

Assay [8] deals with Peroxisome proliferator-activated receptor gamma (Homo sapiens) (UniProt P37231). Put plainly: OT_PPARg_PPARgSRC1_0480: Odyssey Thera (OT) 8-hour Protein-Complementation Assay for Peroxisome Proliferator-activated Receptor Gamma / SRC-1 Co-activator (AID 2283387).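 Note: nuclear to cytoplasmic split Venus YFP fluorescence ratio reporting PPARg SRC-1 interaction.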 An outline of the steps:
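Protein-fragment complementation of split Venus YFP reports PPARg/SRC-1 interaction in HEK293T (transfected 48 h before treatment), exposed 8 h. Readout: N/C fluorescence ratio at 488 nm from imaging, Draq5 for segmentation, positive fit relative to DMSO.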

For assay [9] the target is unchanged. Nature of the assay: OT_PPARg_PPARgSRC1_1440: Odyssey Thera (OT) 24-hour Protein-Complementation Assay for Peroxisome Proliferator-activated Receptor Gamma/ SRC-1 Co-activator (AID 2283388).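 Note: nuclear to cytoplasmic ratio of reconstituted Venus YFP fluorescence in fixed imaged cells.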 An outline of the steps:
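Transient HEK293T, YFP fragments 1-158/159-239 (mutant IFP1/IFP2) fused to PPARg/SRC-1; 24 h dosing; fix 4% formaldehyde, Draq5; Opera imaging 488/635 nm; N/C ratio, gain vs DMSO.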

The nature of assay [10]: CEETOX_H295R_11DCORT: CeeTox H295R High-throughput Steroidogenesis Assay for 11-Deoxycortisol (11DCORT) (AID 2283432; active = hit-call score of the fitted dose curve at least 0.9, where 1 is the maximum; inactive = score below 0.9;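 for AC50: 11-deoxycortisol secreted into the medium measured by LC-MS/MS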). To be noted: actives raise or lower the signal. The method, boiled down: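 Human adrenal H295R cells were prestimulated with 10 uM forskolin for 48 h, then exposed to test chemical (0.1% DMSO final) for 48 h. Medium 11-deoxycortisol was quantified by MTBE extraction and HPLC-MS/MS; bidirectional fitting relative to DMSO.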

A short description of assay [11]: CEETOX_H295R_OHPREG: CeeTox H295R High-throughput Steroidogenesis Assay for OH-Pregnenolone (OHPREG) (AID 2283434; active = hit-call score of the fitted dose curve at least 0.9, where 1 is the maximum; inactive = score below 0.9). The note with it: actives raise or lower the signal. An outline of the steps:
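H295R, 10 uM forskolin pre-stim 48 h; test chemical 48 h, 0.1% DMSO final. MTBE extraction, reverse-phase C18 HPLC-ESI+ MS/MS of medium. Gain/loss vs DMSO; viability by MTT in same wells.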

Assay [12] is described as follows: CEETOX_H295R_ANDR: CeeTox H295R High-throughput Steroidogenesis Assay for Androstenedione (ANDR) (AID 2283436; active = hit-call score of the fitted dose curve at least 0.9, where 1 is the maximum; inactive = score below 0.9). To be noted: actives raise or lower the signal. The method, boiled down: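 48 h chemical exposure, H295R cells, DMEM/F12 + ITS+ and Nu-Serum. Medium androstenedione: MTBE extraction, C18 reverse-phase HPLC, ESI+ MS/MS. Fit bidirectional vs DMSO; MTT viability in same wells.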

Assay [13] can be described thus: CEETOX_H295R_CORTIC: CeeTox H295R High-throughput Steroidogenesis Assay for Corticosterone (CORTIC) (AID 2283437; active = hit-call score of the fitted dose curve at least 0.9, where 1 is the maximum; inactive = score below 0.9;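 note: corticosterone secreted into medium quantified by mass spectrometry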). The note with it: actives raise or lower the signal. The method, boiled down:
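48 h forskolin (10 uM) prestim, then 48 h chemical exposure, final DMSO 0.1%. Readout: corticosterone in medium by LC-MS/MS after MTBE extraction. Gain/loss fit vs DMSO; MTT viability in same wells.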

Assay [14] in a line: CEETOX_H295R_CORTISOL: CeeTox H295R High-throughput Steroidogenesis Assay for Cortisol (AID 2283438; active = hit-call score of the fitted dose curve at least 0.9, where 1 is the maximum; inactive = score below 0.9;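 note: cortisol secreted into medium quantified by LC-MS/MS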). To be noted: actives raise or lower the signal. An outline of the steps: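 Cortisol measured by HPLC-MS/MS after MTBE extraction of medium from H295R cells exposed 48 h to chemical (0.1% DMSO), following 48 h prestimulation with 10 uM forskolin. Viability assessed by MTT in the same wells.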

Assay [15] in a line: CEETOX_H295R_DOC: CeeTox H295R High-throughput Steroidogenesis Assay for DOC (AID 2283439; active = hit-call score of the fitted dose curve at least 0.9, where 1 is the maximum; inactive = score below 0.9). To be noted: actives raise or lower the signal. The method, boiled down: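 11-Deoxycorticosterone quantified in medium by MTBE extraction and HPLC-MS/MS after 48 h chemical exposure (0.1% DMSO) of forskolin-primed (10 uM, 48 h) H295R cells. Same-well MTT viability; data fitted bidirectionally against DMSO.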

For assay [16], the target named is Estrogen receptor (Homo sapiens) (UniProt P03372). Put plainly: OT_ERa_GFPERaERE_0480: Odyssey Thera (OT) 8-hour HeLa Transcription Induction Assay for Estrogen Receptor (AID 2283381; active = hit-call score of the fitted dose curve at least 0.9, where 1 is the maximum; inactive = score below 0.9). An outline of the steps:
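Fluorescence microscopy with high-content image analysis measures ERE-driven GFP induction in HeLa cells at 8 h post-dose. Increases fitted against DMSO baseline.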

Assay [17] shares this target. Nature of the assay: OT_ERa_GFPERaERE_0120: Odyssey Thera (OT) 2-hour HeLa Transcription Induction Assay for Estrogen Receptor (AID 2283382). The method, boiled down:
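Fluorescence-microscopy images of the GFP-ERα/ERE reporter, scored by high-content image algorithms, give the readout. HeLa exposure lasted 2 h, and only signal increase over DMSO was fitted.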

Assay [18] has as its target rat Serotonin Transporter (SERT), Slc6a4 (gene 25553) (UniProt P31652). Nature of the assay: NVS_TR_rSERT: NovaScreen (NVS) Transporter Assay for rat Serotonin Transporter (SERT) (AID 2283375). An outline of the steps: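 Steps: rat forebrain membranes dosed with chemical (25 uM duplicate primary; concentration series for actives); 1 h incubation; labelled ligand bound, filtered, counted by scintillation. Activity scored as signal loss vs DMSO.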

The target in assay [19] is mouse Estrogen Receptor alpha (Era), Esr1 (gene 13982) (UniProt P19785). Nature of the assay: NVS_NR_mERa: NovaScreen (NVS) Nuclear Receptor Binding Assay for mouse Estrogen Receptor alpha (Era) (AID 2283378).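 Note: hit means loss of bound radioligand signal relative to DMSO.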 The method, boiled down:
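Test chemicals competed against a specific radioligand for binding to cell-free mouse Era. Duplicate wells at 25 uM were read 18 hours later by filter-based radiodetection, with loss of signal against DMSO scored as activity.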

Assay [20] is described as follows: CEETOX_H295R_ESTRADIOL: CeeTox H295R High-throughput Steroidogenesis Assay for Estradiol (AID 2283440; active = hit-call score of the fitted dose curve at least 0.9, where 1 is the maximum; inactive = score below 0.9;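 note: estradiol secreted into medium quantified by LC-MS/MS after dansyl derivatisation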). The note with it: actives raise or lower the signal. The method, boiled down:
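Following OECD 456 with minor changes, H295R cells received 10 uM forskolin for 48 h and then test chemical for 48 h. Hormone output was read by HPLC-MS/MS, with cytotoxic concentrations diluted until MTT viability reached ≥70%.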

Sequence of Peroxisome proliferator-activated receptor gamma (Homo sapiens) (P37231 whole entry, looked up, the tested form may be a part): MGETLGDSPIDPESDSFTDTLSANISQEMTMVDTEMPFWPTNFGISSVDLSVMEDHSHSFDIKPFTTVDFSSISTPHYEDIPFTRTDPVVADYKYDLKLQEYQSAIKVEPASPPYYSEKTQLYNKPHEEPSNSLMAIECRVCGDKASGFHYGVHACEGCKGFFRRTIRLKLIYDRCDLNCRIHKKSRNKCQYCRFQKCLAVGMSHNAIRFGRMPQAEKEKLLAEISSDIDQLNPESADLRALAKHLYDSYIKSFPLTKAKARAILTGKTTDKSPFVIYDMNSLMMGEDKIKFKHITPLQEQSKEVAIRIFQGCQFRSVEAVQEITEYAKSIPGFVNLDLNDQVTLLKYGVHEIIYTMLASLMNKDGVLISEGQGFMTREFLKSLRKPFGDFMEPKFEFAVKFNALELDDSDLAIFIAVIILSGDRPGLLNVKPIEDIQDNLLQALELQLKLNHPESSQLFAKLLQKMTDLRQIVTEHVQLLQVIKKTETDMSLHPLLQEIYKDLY
Sequence of human Norepinephrine Transporter (NET), SLC6A2 (gene 6530) (P23975 whole entry, looked up): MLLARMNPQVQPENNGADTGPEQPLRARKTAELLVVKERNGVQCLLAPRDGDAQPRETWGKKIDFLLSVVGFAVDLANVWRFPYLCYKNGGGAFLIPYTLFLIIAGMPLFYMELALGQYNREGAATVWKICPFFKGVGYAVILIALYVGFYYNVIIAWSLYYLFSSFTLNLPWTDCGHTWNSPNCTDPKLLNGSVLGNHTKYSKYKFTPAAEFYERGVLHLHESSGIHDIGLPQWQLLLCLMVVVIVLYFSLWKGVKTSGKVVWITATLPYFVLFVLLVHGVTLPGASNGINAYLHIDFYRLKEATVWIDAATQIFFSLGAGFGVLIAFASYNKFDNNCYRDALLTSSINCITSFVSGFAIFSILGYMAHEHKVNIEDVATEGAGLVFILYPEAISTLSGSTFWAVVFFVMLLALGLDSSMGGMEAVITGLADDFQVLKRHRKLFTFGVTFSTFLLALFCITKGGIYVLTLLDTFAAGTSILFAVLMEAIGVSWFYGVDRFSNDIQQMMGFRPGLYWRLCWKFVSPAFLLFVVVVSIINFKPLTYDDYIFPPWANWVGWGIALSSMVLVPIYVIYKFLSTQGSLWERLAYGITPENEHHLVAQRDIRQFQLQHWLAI
Sequence of Estrogen receptor beta (Homo sapiens) (Q92731 whole entry, looked up, the tested form may be a part): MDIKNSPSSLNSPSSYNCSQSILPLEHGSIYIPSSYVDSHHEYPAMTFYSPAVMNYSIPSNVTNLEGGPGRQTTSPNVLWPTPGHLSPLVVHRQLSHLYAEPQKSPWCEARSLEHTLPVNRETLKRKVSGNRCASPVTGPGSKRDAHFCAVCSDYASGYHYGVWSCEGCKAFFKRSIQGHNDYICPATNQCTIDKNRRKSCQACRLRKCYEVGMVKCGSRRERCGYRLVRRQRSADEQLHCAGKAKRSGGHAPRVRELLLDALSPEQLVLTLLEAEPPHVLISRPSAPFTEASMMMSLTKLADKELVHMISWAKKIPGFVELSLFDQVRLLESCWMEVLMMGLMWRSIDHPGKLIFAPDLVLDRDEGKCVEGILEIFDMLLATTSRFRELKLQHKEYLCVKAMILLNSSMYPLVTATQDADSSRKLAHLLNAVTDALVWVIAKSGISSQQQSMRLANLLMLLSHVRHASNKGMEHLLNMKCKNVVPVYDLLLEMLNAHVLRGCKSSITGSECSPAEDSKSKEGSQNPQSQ
Sequence of Agonist Androgen Response Element (ARE), AR (gene 367) (P10275 whole entry, looked up): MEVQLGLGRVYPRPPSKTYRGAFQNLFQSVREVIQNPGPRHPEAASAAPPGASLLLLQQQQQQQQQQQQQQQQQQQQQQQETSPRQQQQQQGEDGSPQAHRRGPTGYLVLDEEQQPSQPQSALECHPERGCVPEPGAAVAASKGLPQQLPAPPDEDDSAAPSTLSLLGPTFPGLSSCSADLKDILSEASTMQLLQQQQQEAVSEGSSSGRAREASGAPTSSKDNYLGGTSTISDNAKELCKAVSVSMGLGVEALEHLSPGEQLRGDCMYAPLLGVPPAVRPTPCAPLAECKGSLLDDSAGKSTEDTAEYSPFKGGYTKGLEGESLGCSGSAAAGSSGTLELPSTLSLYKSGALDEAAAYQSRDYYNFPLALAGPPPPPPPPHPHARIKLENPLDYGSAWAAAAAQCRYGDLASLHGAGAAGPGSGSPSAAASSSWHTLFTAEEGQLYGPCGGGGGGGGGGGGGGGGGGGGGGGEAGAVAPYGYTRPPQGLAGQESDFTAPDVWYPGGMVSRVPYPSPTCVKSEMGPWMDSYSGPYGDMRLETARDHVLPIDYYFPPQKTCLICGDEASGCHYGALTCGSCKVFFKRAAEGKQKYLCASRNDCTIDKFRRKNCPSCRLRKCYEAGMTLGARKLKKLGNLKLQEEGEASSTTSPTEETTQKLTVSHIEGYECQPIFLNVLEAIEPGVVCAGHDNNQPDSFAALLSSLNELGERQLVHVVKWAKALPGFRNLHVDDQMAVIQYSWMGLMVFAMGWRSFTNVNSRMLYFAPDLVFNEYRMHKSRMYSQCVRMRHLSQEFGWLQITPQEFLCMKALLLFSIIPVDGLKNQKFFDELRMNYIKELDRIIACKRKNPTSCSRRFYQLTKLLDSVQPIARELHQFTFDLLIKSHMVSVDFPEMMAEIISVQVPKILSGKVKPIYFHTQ
Sequence of Retinoic acid receptor RXR-alpha (Homo sapiens) (P19793 whole entry, looked up, the tested form may be a part): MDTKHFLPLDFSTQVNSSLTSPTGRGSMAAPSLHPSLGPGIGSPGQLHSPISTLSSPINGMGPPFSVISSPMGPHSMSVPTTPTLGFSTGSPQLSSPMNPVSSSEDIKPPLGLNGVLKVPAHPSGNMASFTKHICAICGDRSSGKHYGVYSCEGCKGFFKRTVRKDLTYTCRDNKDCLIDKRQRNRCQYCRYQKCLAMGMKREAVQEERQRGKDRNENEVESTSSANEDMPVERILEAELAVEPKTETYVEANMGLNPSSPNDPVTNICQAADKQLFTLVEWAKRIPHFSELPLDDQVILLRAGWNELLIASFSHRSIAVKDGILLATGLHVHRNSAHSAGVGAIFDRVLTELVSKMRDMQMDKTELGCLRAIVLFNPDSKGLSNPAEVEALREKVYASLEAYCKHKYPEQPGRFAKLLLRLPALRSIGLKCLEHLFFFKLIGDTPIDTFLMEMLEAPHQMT
Sequence of Bile acid receptor (Homo sapiens) (Q96RI1 whole entry, looked up): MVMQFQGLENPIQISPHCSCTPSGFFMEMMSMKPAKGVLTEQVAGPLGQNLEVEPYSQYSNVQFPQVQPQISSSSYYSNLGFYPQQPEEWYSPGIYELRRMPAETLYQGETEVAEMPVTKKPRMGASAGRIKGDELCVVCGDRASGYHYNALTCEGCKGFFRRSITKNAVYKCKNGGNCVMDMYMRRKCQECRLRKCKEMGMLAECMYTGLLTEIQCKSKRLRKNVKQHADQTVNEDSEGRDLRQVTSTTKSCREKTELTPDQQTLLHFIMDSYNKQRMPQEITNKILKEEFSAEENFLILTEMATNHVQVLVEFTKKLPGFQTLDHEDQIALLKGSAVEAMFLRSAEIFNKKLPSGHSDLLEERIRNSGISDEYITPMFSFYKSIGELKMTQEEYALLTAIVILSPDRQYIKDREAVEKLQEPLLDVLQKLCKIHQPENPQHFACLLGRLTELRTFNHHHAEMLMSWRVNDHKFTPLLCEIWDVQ
Sequence of Estrogen receptor (Homo sapiens) (P03372 whole entry, looked up): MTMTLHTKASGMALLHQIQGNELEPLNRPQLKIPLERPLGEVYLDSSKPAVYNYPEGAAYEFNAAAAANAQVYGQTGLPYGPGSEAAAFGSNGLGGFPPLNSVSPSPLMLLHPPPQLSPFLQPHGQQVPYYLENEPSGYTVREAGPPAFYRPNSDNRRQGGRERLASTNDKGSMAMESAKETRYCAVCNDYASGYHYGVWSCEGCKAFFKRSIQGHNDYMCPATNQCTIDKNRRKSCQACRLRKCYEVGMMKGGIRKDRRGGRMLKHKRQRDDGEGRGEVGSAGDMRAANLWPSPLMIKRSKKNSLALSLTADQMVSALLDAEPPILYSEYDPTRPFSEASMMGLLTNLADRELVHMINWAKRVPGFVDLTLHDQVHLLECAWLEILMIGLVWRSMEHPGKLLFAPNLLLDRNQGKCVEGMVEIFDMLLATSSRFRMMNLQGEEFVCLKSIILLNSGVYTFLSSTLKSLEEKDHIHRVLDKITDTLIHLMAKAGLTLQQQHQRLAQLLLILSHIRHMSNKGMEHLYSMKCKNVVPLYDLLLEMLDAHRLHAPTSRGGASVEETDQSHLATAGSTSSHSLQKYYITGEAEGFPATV
Sequence of rat Serotonin Transporter (SERT), Slc6a4 (gene 25553) (P31652 whole entry, looked up): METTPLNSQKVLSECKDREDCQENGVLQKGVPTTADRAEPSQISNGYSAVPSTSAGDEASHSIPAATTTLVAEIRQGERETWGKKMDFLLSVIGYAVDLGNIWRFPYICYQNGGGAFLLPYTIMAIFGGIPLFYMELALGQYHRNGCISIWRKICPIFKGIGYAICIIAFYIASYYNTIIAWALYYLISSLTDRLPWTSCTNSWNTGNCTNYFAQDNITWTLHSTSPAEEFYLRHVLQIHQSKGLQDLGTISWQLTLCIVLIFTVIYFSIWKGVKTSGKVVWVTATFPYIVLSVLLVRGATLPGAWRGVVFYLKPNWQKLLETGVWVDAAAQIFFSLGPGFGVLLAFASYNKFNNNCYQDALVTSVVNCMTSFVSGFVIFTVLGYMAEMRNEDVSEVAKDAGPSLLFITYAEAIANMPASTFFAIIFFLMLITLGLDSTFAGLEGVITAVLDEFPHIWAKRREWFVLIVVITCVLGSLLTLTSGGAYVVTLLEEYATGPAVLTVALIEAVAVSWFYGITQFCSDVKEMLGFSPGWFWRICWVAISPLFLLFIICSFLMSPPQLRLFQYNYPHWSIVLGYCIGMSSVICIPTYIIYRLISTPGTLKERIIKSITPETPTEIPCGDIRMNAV

As to `CCCCOC(=O)c1ccc(O)cc1`, the AC50 (commonly the midpoint of the concentration-response curve, whichever way the signal moves) in [1] is 13.9 µM (active); in assay [3], 4.49 µM (active) and 5.81 µM (active) and 6.38 µM (active); in assay [4], 50 µM (active) and 31 µM (active); in [5] it was 14.6 µM (active) and 16 µM (active). Further, the compound was called inactive in assay [2], in assay [6], in assay [7], in assay [8], in [9] and in assay [10]. Besides, the compound was classed as inactive in assay [11], in assay [12], in assay [13], in [14] and in [15].

Turning to `CCCC(=O)OCCC(C)C`, the call in assay [2], in [16], in assay [4], in assay [5], in assay [6] and in assay [7] was inactive. Further, the call in [8] and in assay [9] was inactive.

Consider `Cc1ccc(C(C)C)cc1`, for which the result in assay [2], in assay [16], in assay [17], in [4], in assay [6] and in [7] was inactive. The call in assay [8] and in [9] was inactive.

Consider `CC/C(=C(/CC)c1ccc(O)cc1)c1ccc(O)cc1`, for which the compound was classed as inactive in assay [1], in assay [4], in [5], in assay [6] and in [7].

Regarding `NCc1cccc(C2CCN(C(=O)c3ccc(C#Cc4ccccc4F)o3)CC2)c1`, the AC50 in assay [18] is 16.7 µM (active); in [1], 4.42 µM (active); in assay [17], 12 µM (active). Further, the compound was called inactive in [2], in assay [16], in assay [5], in assay [8] and in assay [9].

`Clc1cc(Cl)c2c(c1)N=C1CCCCCN1C2`: the concentration at half-maximal activity (AC50) in [1] was 3.55 µM (active). The result in assay [16], in assay [17], in [5], in assay [6], in assay [7] and in assay [8] was inactive. In addition, the compound was called inactive in assay [9], in assay [10], in assay [11], in assay [13], in assay [14] and in assay [15].

Consider `CCN(CC)C(=O)c1cc(S(=O)(=O)Cc2ccccc2)c(N2CCC(c3ccccc3)CC2)cc1N(CC)CCN(C)C`, for which the AC50 in [1] is 10.4 µM (active); in [19], 2.54 µM (active); in [17] it was 19 µM (active); in assay [4] it was 4.46 µM (active); in [5] it was 4.38 µM (active); in [6], 4.48 µM (active). In addition, the AC50 in assay [7] was 4.48 µM (active). Moreover, the outcome in [3], in assay [16], in [8] and in [9] was inactive.

Consider `CN1C(=O)N(c2ccccc2Br)Cc2cnc(Nc3ccc4c(c3)OCC(CO)O4)nc21` (stereo not drawn), for which the AC50 in assay [1] is 4.72 µM (active); in assay [16] it was 55.4 µM (active); in [4], 0.34 µM (active); in [5] it was 0.54 µM (active); in [6], 0.714 µM (active); in [10] it was 0.723 µM (active). In assay [15], the AC50 is 0.679 µM (active). In addition, the outcome in assay [3], in assay [17], in assay [7], in assay [9], in assay [11] and in assay [13] was inactive. The result in [14] and in assay [20] was inactive.
